Test results published in PubChem BioAssay.
Inconclusive results are not listed. The source made the active and inactive calls.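 How the source made its calls, unless noted: active means binding below the plate cutoff, the plate median minus 3 SD, with a reading above zero; inconclusive means below the plate cutoff but reading exactly zero; inactive means the rest.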

Legend:
[1] = rapamycin-like changes in RPL19A-GFP expression – cell-based, S. cerevisiae, multiplex flow cytometry, primary screen (AID 1862; in the data active means percent of DMSO control GFP below about 86%;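 further: lower values mimic rapamycin by blocking the RPL19A rise seen in DMSO cells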); details: S. cerevisiae RPL19A-GFP strain, flow cytometry fluorescence, 3 h; at 10 µM; stronger effect = lower value
[2] = TOR pathway GLN3 branch reporter MEP2-GFP changes – S. cerevisiae, multiplex flow cytometry, primary screen (AID 1867;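 active means GFP response, as percent of the DMSO control, above the screen-wide mean plus 3 SD, about 139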;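 further: median GFP channel fluorescence of barcode-gated MEP2-GFP cells measured by flow cytometry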); details: S. cerevisiae MEP2-GFP strain, 3 h, at 10 µM, stronger effect = higher value, 100% means same as DMSO wells
[3] = TOR pathway RTG branch CIT2 reporter changes – S. cerevisiae, GFP fusion, multiplex flow cytometry, primary screen (AID 1870;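 active means percent response above a set limit, the screen-wide mean plus 3 SD, cut at about 130% in these data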;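 further: barcoded CIT2-GFP strain pooled with four other GFP strains with rapamycin as positive control; median GFP fluorescence per well over plate mean of DMSO wells so 100% = DMSO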); details: S. cerevisiae CIT2-GFP expression, 3 h, at 10 µM, stronger effect = higher value
[4] = TOR pathway LAP4-GFP level changes – S. cerevisiae, multiplex flow cytometry, primary screen (AID 1873;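 active means GFP signal, as percent of the solvent control, above the screen mean plus 3 SD, about 149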); details: S. cerevisiae LAP4-GFP expression, 3 h, at 10 µM, stronger effect = higher value
[5] = yeast AGP1-GFP level changes, GLN3 branch – cell-based, multiplex flow cytometry, S. cerevisiae, primary screen (AID 1887;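 active means GFP signal above the screen-wide mean plus 3 SD, that is over about 124.5% of the solvent control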;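 further: AGP1-GFP fusion strain of S. cerevisiae within a five-strain barcoded multiplex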); details: 3 h, at 10 µM, stronger effect = higher value
[6] = reduced mouse 2C T cell binding to pMHC/ICAM-1 vesicles – MLPCN validation set, flow cytometry, LFA-1/ICAM-1 modulator project, pilot screen (AID 2523;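 active means response below a set limit, under 55% cells CD8-positive and vesicle-bound, and CD8 cells' 90th-percentile brightness under 279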;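 on vesicle binding response: mean PE anti-B7-1 fluorescence of CD8+ cells relative to row control; 100% = QL9-loaded vesicles with DMSO vehicle in the same plate row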); details: 2C mouse CD8+ T cells, at 7 µM, stronger effect = lower value; double positive events: measured here: CD8+/vesicle+ event percentage
[7] = molecular target: Integrin beta-1 (Homo sapiens) + Integrin alpha-4 (Homo sapiens) (UniProt P13612+P05556); assay: alpha4beta1 integrin LIBS antibody binding reduction – U937 cells, HUTS-21 mAb, flow cytometry, validation set, VLA-4 allosteric modulator project, pilot screen (AID 2674;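 active means inhibition above 50%, about 3 SD of the validation set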;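 further: antibody binding induced by the VLA-4 ligand LDV present at three times its Kd; 0% = LDV ligand with antibody and no compound and 100% = antibody without LDV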); details: HUTS-21 LIBS mAb binding, at 6.7 µM, stronger effect = higher value, binding induced by LDV ligand
[8] = calorie-restriction mimetic ROS inhibitors, yeast – validation compound set, pilot screen (AID 2706;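 active means superoxide response below 65% of plate, a cut near 3 SD across the whole screen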;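 further: yeast exposed to compound for one week at 30 degrees C before staining; 100% = mean of all compound wells on the same plate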); details: S. cerevisiae aging, superoxide DHE fluorescence; at 10 µM, stronger effect = lower value
[9] = molecular target: Beta-adrenergic receptor kinase 1 (Homo sapiens) (UniProt P25098); assay: GRK2 binders displacing RNA aptamer, biochemical, validation, human GRK2, bead flow cytometry (AID 488806;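 active means aptamer binding inhibition above 30%, about 3 SD of noise from non-fluorescent compounds; inactive means inhibition at or below 30%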); details: bead-bound GRK2, FAM-aptamer displacement, at 10 µM, stronger effect = higher value
[10] = molecular target: AP-2 complex subunit beta (Homo sapiens) (UniProt P63010); assay: beta-arrestin/AP2 interaction blockers – biochemical, validation set, GST-AP2 beads, flow cytometry, pilot screen (AID 504541;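 active means inhibition above 54%, about 3 SD of non-fluorescent compounds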;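 further: AP2 carries R879A mutation and is captured from E. coli lysate; bead-bound FITC arrestin peptide fluorescence measuring arrestin peptide binding to AP2; 0% = DMSO wells and 100% = excess unlabeled arrestin peptide control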); details: FITC arrestin peptide, at 10 µM, stronger effect = higher value, AP2 beta2 appendage fragment, R879A mutant
[11] = cytosolic pH regulators acting via V-ATPase – S. cerevisiae, pHLuorin, HTS validation (AID 504600; in the data active means response above about 15%;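 further: plate controls were DMSO for no effect and reference compound for full effect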); details: V-ATPase proton transport, at 10 µM, stronger effect = higher value
[12] = tested on: anti-desmoglein-3 scFv antibody binding to human DSG3; assay: blockers of pathogenic pemphigus antibody–desmoglein-3 binding – biochemical, validation compound set, bead-based, flow cytometry, pilot screen (AID 588368); details: Protein G beads, DSG3-Fc, scFv-GFP binding, at 10 µM, stronger effect = lower value;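 further: signal is the median channel fluorescence of bead-bound GFP antibody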
[13] = Nile Red efflux blockade in pump-expressing yeast – validation compound set, multiplex, phenotypic, pilot screen (AID 588506;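 active means efflux inhibition above 0.42, the validation set average plus 4 SD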;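 further: Nile Red retained in cells so higher fluorescence means more efflux inhibition; 0 = negative control wells and 1 = enniatin B 25 µM full block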); details: S. cerevisiae pump-expressing triplex, Nile Red efflux flow cytometry; at 10 µM; stronger effect = higher value; the pumps come from Candida albicans
[14] = molecular target: ATP-binding cassette sub-family B member 6 (Homo sapiens) (UniProt Q9NP58); assay: blockers of ABCB6-driven porphyrin uptake – K562-ABCB6 cells, flow cytometry, validation set, pilot screen (AID 588550;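 active means inhibition above the screen-wide mean plus 3 SD, about 51%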;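 further: 0% = DMSO wells and 100% = benzethonium chloride 70 µM positive control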); details: K562-ABCB6 porphyrin accumulation, 1 h, at 10 µM, stronger effect = higher value
[15] = AML differentiation inducers, ER-HoxA9 marrow cells – cell-based, GFP/MAC1 double positive, flow cytometry, validation set, primary screen (AID 588685;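 active means differentiation response of at least 50%, scaled between solvent and reference control, from cells with both markers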;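 further: compound exposure lasts four days before antibody staining and flow analysis; 0% = DMSO wells and 100% = 5 µM fulvestrant positive control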); details: stronger effect = higher value, normalized: vehicle 0, fulvestrant 100

Sequence of Beta-adrenergic receptor kinase 1 (Homo sapiens) (P25098 whole entry, looked up): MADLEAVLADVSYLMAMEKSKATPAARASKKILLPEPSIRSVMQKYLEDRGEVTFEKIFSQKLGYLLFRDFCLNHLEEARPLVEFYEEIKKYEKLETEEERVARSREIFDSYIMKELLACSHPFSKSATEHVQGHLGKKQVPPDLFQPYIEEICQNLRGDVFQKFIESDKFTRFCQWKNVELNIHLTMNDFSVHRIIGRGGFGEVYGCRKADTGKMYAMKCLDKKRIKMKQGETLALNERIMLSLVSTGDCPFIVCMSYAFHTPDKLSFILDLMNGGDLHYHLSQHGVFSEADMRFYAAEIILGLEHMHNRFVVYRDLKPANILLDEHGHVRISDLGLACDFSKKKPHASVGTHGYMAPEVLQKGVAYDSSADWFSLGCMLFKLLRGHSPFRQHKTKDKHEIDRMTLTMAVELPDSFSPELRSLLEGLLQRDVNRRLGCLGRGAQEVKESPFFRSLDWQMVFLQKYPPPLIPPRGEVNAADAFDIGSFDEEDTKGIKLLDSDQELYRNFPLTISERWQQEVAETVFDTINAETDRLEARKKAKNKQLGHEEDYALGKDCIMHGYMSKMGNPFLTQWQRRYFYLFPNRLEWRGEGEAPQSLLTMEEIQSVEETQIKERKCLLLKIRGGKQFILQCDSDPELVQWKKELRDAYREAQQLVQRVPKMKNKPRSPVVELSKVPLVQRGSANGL
Sequence of Integrin beta-1 (Homo sapiens) + Integrin alpha-4 (Homo sapiens) (P05556 whole entry, looked up): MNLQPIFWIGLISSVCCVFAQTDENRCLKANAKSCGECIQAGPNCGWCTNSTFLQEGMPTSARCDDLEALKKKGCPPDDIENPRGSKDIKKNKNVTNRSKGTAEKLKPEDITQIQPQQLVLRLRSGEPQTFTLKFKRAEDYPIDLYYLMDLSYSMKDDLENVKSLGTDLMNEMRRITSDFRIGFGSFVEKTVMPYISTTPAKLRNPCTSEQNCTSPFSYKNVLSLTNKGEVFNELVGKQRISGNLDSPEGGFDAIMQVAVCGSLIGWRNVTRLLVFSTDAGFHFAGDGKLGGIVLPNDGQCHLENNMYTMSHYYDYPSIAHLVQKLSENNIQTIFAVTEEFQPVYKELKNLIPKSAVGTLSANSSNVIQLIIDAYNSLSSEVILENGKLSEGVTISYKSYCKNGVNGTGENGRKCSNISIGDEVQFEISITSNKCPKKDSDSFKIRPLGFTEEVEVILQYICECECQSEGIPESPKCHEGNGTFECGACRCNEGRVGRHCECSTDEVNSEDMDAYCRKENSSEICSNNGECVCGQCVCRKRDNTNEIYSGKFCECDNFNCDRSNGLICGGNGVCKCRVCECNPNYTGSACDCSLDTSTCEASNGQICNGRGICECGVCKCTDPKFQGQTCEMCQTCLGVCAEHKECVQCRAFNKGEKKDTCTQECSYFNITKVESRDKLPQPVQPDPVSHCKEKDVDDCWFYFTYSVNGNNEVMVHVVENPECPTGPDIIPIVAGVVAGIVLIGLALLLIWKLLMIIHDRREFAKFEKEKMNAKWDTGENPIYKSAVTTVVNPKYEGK
Sequence of Integrin beta-1 (Homo sapiens) + Integrin alpha-4 (Homo sapiens) (P13612 whole entry, looked up): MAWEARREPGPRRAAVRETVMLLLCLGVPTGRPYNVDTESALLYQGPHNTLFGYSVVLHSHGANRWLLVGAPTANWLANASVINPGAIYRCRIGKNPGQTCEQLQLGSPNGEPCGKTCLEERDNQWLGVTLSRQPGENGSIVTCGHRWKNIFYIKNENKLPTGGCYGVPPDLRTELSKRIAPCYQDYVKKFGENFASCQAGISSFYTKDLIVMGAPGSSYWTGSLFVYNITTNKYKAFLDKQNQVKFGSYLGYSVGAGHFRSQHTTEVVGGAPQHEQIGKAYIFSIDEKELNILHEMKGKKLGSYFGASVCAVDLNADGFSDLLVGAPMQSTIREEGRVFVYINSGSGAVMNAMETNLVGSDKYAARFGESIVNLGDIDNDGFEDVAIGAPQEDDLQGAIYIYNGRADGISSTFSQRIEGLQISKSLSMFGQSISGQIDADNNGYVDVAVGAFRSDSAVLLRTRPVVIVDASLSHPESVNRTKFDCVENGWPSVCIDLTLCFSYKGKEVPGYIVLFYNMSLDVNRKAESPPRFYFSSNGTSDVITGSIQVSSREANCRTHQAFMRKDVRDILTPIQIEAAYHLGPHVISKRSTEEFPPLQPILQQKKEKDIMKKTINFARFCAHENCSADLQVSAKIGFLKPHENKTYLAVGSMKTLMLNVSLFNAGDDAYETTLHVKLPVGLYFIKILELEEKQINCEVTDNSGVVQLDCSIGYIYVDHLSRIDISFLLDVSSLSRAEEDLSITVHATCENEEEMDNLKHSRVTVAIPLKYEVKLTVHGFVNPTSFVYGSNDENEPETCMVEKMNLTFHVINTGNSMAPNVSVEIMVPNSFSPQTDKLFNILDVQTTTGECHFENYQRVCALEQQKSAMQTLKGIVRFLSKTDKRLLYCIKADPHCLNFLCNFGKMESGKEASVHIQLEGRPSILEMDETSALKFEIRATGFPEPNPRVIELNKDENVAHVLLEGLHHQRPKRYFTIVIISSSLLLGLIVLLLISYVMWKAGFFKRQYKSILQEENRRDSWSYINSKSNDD
Sequence of AP-2 complex subunit beta (Homo sapiens) (P63010 whole entry, looked up, the tested form may be a part, one chain of several): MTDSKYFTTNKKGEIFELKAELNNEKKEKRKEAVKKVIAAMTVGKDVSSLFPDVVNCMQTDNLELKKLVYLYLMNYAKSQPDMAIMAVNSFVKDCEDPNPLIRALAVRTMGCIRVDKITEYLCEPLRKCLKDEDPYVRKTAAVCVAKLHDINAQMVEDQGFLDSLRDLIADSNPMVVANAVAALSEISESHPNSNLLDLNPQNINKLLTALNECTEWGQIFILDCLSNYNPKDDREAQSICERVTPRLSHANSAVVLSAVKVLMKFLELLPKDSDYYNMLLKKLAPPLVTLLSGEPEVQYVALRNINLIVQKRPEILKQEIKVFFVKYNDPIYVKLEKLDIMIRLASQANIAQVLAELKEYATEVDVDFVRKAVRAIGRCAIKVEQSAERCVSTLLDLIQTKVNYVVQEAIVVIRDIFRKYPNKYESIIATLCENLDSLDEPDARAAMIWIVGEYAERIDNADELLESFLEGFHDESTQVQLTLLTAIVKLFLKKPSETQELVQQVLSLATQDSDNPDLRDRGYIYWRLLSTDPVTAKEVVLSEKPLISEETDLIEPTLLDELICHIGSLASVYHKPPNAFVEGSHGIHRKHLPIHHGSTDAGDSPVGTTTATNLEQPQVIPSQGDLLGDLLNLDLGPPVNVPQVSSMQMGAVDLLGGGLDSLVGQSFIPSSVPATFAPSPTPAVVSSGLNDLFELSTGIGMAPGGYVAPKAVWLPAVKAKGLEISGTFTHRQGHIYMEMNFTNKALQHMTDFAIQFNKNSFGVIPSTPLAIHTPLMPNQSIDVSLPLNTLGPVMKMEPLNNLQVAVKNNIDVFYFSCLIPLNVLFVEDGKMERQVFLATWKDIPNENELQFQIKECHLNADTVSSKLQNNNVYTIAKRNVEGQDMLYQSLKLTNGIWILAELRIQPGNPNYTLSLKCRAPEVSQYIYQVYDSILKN
Sequence of ATP-binding cassette sub-family B member 6 (Homo sapiens) (Q9NP58 whole entry, looked up): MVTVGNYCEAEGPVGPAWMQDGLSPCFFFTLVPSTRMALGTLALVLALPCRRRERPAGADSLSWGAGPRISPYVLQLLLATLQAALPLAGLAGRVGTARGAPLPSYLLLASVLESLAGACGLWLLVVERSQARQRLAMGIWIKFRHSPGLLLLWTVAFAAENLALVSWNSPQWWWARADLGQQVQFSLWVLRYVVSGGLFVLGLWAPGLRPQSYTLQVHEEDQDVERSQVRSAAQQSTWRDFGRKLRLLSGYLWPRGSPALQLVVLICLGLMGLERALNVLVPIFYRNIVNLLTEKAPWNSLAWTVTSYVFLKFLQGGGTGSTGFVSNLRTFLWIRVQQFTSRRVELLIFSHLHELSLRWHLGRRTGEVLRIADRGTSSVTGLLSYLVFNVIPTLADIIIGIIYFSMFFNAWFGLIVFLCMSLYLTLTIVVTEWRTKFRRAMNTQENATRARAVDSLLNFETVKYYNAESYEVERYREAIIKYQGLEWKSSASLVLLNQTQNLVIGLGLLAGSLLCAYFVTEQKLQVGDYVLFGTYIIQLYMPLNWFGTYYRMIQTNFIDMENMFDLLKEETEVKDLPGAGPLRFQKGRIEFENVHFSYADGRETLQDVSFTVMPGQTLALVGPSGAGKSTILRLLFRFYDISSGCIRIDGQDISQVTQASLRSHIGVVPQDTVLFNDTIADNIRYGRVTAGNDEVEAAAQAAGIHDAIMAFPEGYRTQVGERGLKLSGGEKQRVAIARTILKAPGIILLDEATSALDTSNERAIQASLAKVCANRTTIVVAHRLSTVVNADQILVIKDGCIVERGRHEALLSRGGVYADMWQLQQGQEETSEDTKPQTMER

COc1cccc(CN2CCN(C(=O)c3ccc(-c4ccccc4)cc3)CC2)c1
52.5%: double positive events [6]
inactive: percent of DMSO control GFP [1] 99.1% | GFP response vs DMSO [2] 103% | percent response of DMSO control [3] 103% | GFP response vs DMSO [4] 113% | GFP response, % of DMSO [5] 98.8% | vesicle binding response [6] 189% | inhibition [7] -6.77% | superoxide response (% of plate) [8] 87.9% | aptamer binding inhibition [9] 2% | inhibition [10] -7.96% | response [11] 5.01% | binding (% of control) [12] 99.5% | efflux inhibition (fraction of control) [13] 0.22 | inhibition [14] 7% | differentiation response [15] 4.64%

COC(=O)c1cc(-c2ccc(C)o2)nc2ccccc12
45.1%: double positive events [6]
inactive: percent of DMSO control GFP [1] 101% | GFP response vs DMSO [2] 95.9% | percent response of DMSO control [3] 93.9% | GFP response vs DMSO [4] 109% | GFP response, % of DMSO [5] 78.2% | vesicle binding response [6] 76.1% | inhibition [7] -21.7% | superoxide response (% of plate) [8] 109% | aptamer binding inhibition [9] 5% | inhibition [10] 3.96% | response [11] 2% | binding (% of control) [12] 108% | inhibition [14] 10% | differentiation response [15] -8.27%
active: efflux inhibition (fraction of control) [13] 0.94

COC1=CC(=O)CC(C)C12Oc1c(Cl)c(OC)cc(OC)c1C2=O (centres undefined)
inactive: percent of DMSO control GFP [1] 105% | GFP response vs DMSO [2] 99.9% | percent response of DMSO control [3] 107% | GFP response vs DMSO [4] 103% | GFP response, % of DMSO [5] 98.7% | vesicle binding response [6] 131% | inhibition [7] 8.15% | superoxide response (% of plate) [8] 97.4% | aptamer binding inhibition [9] -1% | inhibition [10] 14.5% | response [11] 0.18% | binding (% of control) [12] 95.9% | efflux inhibition (fraction of control) [13] -0.09 | inhibition [14] 8% | differentiation response [15] -14.7%
42.3%: double positive events [6]

CC(COc1ccccc1)NC(C)C(O)c1ccc(O)cc1 (centres undefined)
55.7%: double positive events [6]
inactive: percent of DMSO control GFP [1] 104% | GFP response vs DMSO [2] 101% | percent response of DMSO control [3] 111% | GFP response vs DMSO [4] 103% | GFP response, % of DMSO [5] 108% | vesicle binding response [6] 203% | inhibition [7] -496% | superoxide response (% of plate) [8] 107% | aptamer binding inhibition [9] -1% | inhibition [10] 37.9% | response [11] -3.92% | binding (% of control) [12] 100% | efflux inhibition (fraction of control) [13] -0.05 | inhibition [14] 9% | differentiation response [15] -19.6%

COc1cc2c(cc1OC)C(c1cc(OC)c(OC)c(OC)c1)NCC2 (centres undefined)
inactive: percent of DMSO control GFP [1] 101% | GFP response vs DMSO [2] 103% | percent response of DMSO control [3] 108% | GFP response vs DMSO [4] 90.3% | GFP response, % of DMSO [5] 102% | vesicle binding response [6] 148% | inhibition [7] -0.24% | superoxide response (% of plate) [8] 102% | aptamer binding inhibition [9] 2% | inhibition [10] -5.98% | response [11] -3.82% | binding (% of control) [12] 96% | efflux inhibition (fraction of control) [13] -0.01 | inhibition [14] 7% | differentiation response [15] -14.7%
59.3%: double positive events [6]

COc1c(C)cc(C(=O)C2CCCN(Cc3ccc(Oc4ncccn4)cc3)C2)cc1C (centres undefined)
56.4%: double positive events [6]
inactive: percent of DMSO control GFP [1] 99.5% | GFP response vs DMSO [2] 107% | percent response of DMSO control [3] 112% | GFP response vs DMSO [4] 103% | GFP response, % of DMSO [5] 103% | vesicle binding response [6] 202% | inhibition [7] -4.9% | superoxide response (% of plate) [8] 99.2% | aptamer binding inhibition [9] 0% | inhibition [10] 4.02% | response [11] 0.79% | binding (% of control) [12] 101% | efflux inhibition (fraction of control) [13] -0.01 | inhibition [14] 5% | differentiation response [15] -30.9%

COCCCC/C(=N\OCCN)c1ccc(C(F)(F)F)cc1
60.3%: double positive events [6]
active: differentiation response [15] 139%
inactive: percent of DMSO control GFP [1] 108% | GFP response vs DMSO [2] 108% | percent response of DMSO control [3] 98.8% | GFP response vs DMSO [4] 93.3% | GFP response, % of DMSO [5] 105% | vesicle binding response [6] 182% | inhibition [7] 10% | superoxide response (% of plate) [8] 102% | aptamer binding inhibition [9] -7% | inhibition [10] -0.39% | response [11] 1.1% | binding (% of control) [12] 91.7% | efflux inhibition (fraction of control) [13] 0.18 | inhibition [14] 3%

COC(=O)c1ccc(=O)n(Cc2ccco2)c1
inactive: percent of DMSO control GFP [1] 94.7% | GFP response vs DMSO [2] 92.8% | percent response of DMSO control [3] 97.9% | GFP response vs DMSO [4] 92.3% | GFP response, % of DMSO [5] 96.9% | vesicle binding response [6] 166% | inhibition [7] -6.77% | superoxide response (% of plate) [8] 86.5% | aptamer binding inhibition [9] -2% | inhibition [10] -1.44% | response [11] -0.2% | binding (% of control) [12] 94.6% | efflux inhibition (fraction of control) [13] -0.16 | inhibition [14] 12% | differentiation response [15] -8.27%
58.2%: double positive events [6]

CN(C)c1nc(N(C)C)nc(N(C)C)n1
active: efflux inhibition (fraction of control) [13] 0.78
63%: double positive events [6]
inactive: percent of DMSO control GFP [1] 94.6% | GFP response vs DMSO [2] 103% | percent response of DMSO control [3] 97.9% | GFP response vs DMSO [4] 97.4% | GFP response, % of DMSO [5] 94.2% | vesicle binding response [6] 181% | inhibition [7] 5.36% | superoxide response (% of plate) [8] 95.5% | aptamer binding inhibition [9] 0% | inhibition [10] 47.8% | response [11] -8.12% | binding (% of control) [12] 99.3% | inhibition [14] 9% | differentiation response [15] 14.3%
